NPC1 promoter act = activates the NPC1 promoter; Huh7 NPC1 promoter luciferase reporter, 24 h; Potency, µM (highest dose often 9.22 µM), usual class: activators; hit rate 2.4% among 320,000; AID 485313; further: nearly all actives have a fitted effect of over 60% in size
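Luminescence read-out of NPC1 promoter-driven luciferase in stably transfected Huh7 cells; compounds delivered in DMSO and left 24 h at 37C, 5% CO2, qHTS titration format.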
SMN2 splice up = increases expression of the SMN2 splice variant | HEK293 SMN2-luciferase splicing reporter, luminescence, 30-36 h | Potency, µM (top dose mostly 46.1 µM), usual class: activators | hit rate 2.8% among 210,000 | AID 1458; further: nearly all actives have a fitted effect of over 55% in size
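HEK293 cells carry an SMN2 minigene-luciferase reporter in which exon 7 inclusion puts luciferase in frame. Cells were seeded at 2000 cells/well, attached for 10-12 hours, then exposed to compounds for 30-36 hours at 37C before ONE-Glo luminescence.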
FLuc modulator = inhibits or activates purified firefly luciferase, miR-21 counter-screen; P08659; purified FLuc, Km substrates, luminescence inhibition; Potency, µM (top dose mostly 57.5 µM), most hits filed as inhibitors; hit rate 6.9% among 360,000; AID 588342; further: nearly all actives have a fitted effect of over 55% in size
Target sequence (P08659 whole entry, looked up): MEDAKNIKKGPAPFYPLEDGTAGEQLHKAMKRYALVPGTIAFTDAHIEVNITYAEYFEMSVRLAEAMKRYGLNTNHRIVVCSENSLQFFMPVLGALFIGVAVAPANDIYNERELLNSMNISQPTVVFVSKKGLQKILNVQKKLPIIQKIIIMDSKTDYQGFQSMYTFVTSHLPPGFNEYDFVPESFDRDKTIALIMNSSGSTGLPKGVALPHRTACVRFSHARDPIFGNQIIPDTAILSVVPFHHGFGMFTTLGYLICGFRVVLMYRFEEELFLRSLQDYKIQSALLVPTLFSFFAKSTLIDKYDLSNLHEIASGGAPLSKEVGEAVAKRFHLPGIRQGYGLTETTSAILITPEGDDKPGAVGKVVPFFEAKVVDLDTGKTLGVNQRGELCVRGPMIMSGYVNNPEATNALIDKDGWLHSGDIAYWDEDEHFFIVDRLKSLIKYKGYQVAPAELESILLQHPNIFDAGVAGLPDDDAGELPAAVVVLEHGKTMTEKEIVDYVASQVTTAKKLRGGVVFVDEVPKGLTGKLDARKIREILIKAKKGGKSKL
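Purified P. pyralis luciferase, 10 nM final, with Km-level 10 uM D-luciferin and 10 uM ATP in 50 mM Tris acetate pH 7.5, 10 mM Mg acetate, 0.01% Tween-20, 0.05% BSA; 6-point qHTS titration about 60 µM downward; luminescence read.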
ELG1 genotoxic = induces genotoxicity in HEK293T cells with luciferase-tagged ELG1; HEK293T ELG1-luciferase reporter, luminescence, 16 h; Potency, µM (highest dose often 46 µM), most hits filed as activators; hit rate 1.3% among 330,000; further: nearly all actives have a fitted effect of over 60% in size
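DMSO vehicle served as control against compound-treated ELG1-luciferase HEK293T cells; exposure lasted 16 hr at 37 °C and 5% CO2, followed by ONE-Glo luminescence detection after 30 min.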
Rab9 prom act = activators of Rab9 promoter; Potency, µM (series often up to 9.22 µM), actives largely listed as activators; hit rate 2.8% among 320,000; Huh7 Rab9 promoter-luciferase reporter, luminescence, 24 h; further: nearly all actives have a fitted effect of over 60% in size
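Steps: seed 1500 Huh7 Rab9-luc cells per well, rest 2 h at 37 °C; add compound in DMSO; incubate 24 h; add luciferase reagent, 10 min ambient; read luminescence.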
Luc counter = blocks Kinase-Glo luciferase, a counter-screen artifact | Kinase-Glo luciferase, ATP luminescence, 8 min | Potency, µM (top dose mostly 38.3 µM), hits mostly inhibitors | hit rate 0.28% among 200,000; further: nearly all actives have a fitted effect of over 60% in size
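Luminescence was the read-out, taken after 8-minute incubation at ambient temperature. Luciferase turned over luciferin with 10 uM ATP in imidazole pH 7.2 buffer containing KCl, MgCl2, Tween 20 and BSA.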
Numbers stand for hits; n = inactive; u = inconclusive; x = not tested or not shown; ! = not active in a repeat; [ ] = dose if it differs, or a comment. Most compounds without a hit are left out; they make up all but 7.5% or so of the library. The call rests on the fitted dose curve; in most records, active means well fitted curve in the direction sought with a large enough effect; inconclusive means small, poorly fitted or top-dose-only effect, or another doubt; inactive means no such curve, though single readings can be large; an effect the other way counts as inactive or inconclusive.

SMILES | NPC1 promoter act | SMN2 splice up | FLuc modulator | ELG1 genotoxic | Rab9 prom act | Luc counter
Cc1ccc2oc(-c3ccccc3)nc2c1 | 1.12µM | u | 0.601µM | u | 3.16µM | u
COc1cccc(-c2noc(C3CCCN(C(=O)c4ccccc4OC)C3)n2)c1 (configuration not stated) | u | x | 21µM | n | n | x
O=C(Nc1cccc(-c2nc3ccccc3o2)c1)C(F)(F)F | x | n | u | x | x | x
COc1ccc(Oc2nccc(-c3ccccc3)c2C#N)cc1 | u | n | 12µM | n | u | n
O=C(O)[C@H]1CCCN(CCC=C(c2ccccc2)c2ccccc2)C1 | x | x | x | x | x | n
CC1Sc2ccc(S(=O)(=O)N3CCC(C(=O)NCC(C)c4ccccc4)CC3)cc2NC1=O (configuration not stated) | n | x | n | n | n | x
Cc1ccsc1C(=O)NNC(=O)C1C2C=CC(C2)C1C(=O)O (configuration not stated) | n | n | 23.9µM | u | n | n
Cc1cc(=O)n(-c2ccc3ccccc3n2)[nH]1 | n | n | u | u | n | n
CC(=O)c1sc(NC(=O)c2cccc(C)c2)nc1C | 3.2µM | 14µM | 6.7µM | 5.2µM | 2µM | n
Nc1nc(CSc2ccc(Cl)cc2)nc(N2CCCCC2)n1 | n | n | u | n | n | n
Cn1ccc2cc(S(=O)(=O)N3CCCN(C(=O)Nc4ccc(Br)cc4)CC3)ccc21 | x | x | n | x | x | x
CCc1ccc(/C=C2\SC(N3CCCC3)=NC2=O)cc1 | n | n | 16.9µM | n | n | n
Cc1ccc(Nc2c(-c3c[nH]c4ccccc34)nc3ccccn23)cc1 | x | n | u | x | x | x
COc1ccc(C(=O)Nc2nnc(S(=O)(=O)N3CCC(C)CC3)s2)cc1OC | n | x | 3.4µM! | n | n | x
O=C(Nc1ccc2c(c1)OCCO2)c1coc2ccccc2c1=O | n | n | 0.757µM | u | n | 8.91µM
O=C(Cn1c(=O)nc(-c2ccccc2)c2ccccc21)Nc1ccc(Cl)c(C(F)(F)F)c1 | x | x | n | x | x | x
Cc1ccc2oc(-c3cc(NC(=O)c4ccc5c(c4)OCCO5)cc(C)c3O)nc2c1 | x | n | u | x | x | x
COCCN1CCc2nc(SCC(=O)Nc3ccc(Br)cc3)[nH]c(=O)c2C1 | x | x | n | x | x | x
Cc1nn(C)c(C)c1CNC(=O)Nc1ccc(Cl)cc1 | u | n | u | u | 3.2µM | n
CCOc1cc(C(=O)Nc2cc3c(cc2N2CCCC2)n(C)c(=O)c(=O)n3C)cc(OCC)c1OCC | x | n | n | x | x | x
COc1ccccc1C(=O)NC(CCSC)C(=O)NNC(=O)c1ccncc1 (configuration not stated) | n | x | n | n | n | x
CCC(/C=C1\Sc2ccc(OC)cc2N1CCO)=C\c1sc2ccc(OC)cc2[n+]1CCO | n | n | 15µM | n | n | 10µM
C/C(=N\NC(=O)c1ccc2ccccc2c1)c1cccs1 | 1.1µM | x | 4.3µM | 2.1µM | 1µM | x
COC(=O)c1ccc(NC(=O)n2ncc3c(C)cccc32)cc1 | x | x | n | x | x | x
Cc1ccc(-c2nc3c4ccccc4ccn3c2CN2CCCCC2)cc1 | n | x | u | n | n | x
SMILES | NPC1 promoter act | SMN2 splice up | FLuc modulator | ELG1 genotoxic | Rab9 prom act | Luc counter
CCOC(=O)c1ccc(NC(=O)c2cn(-c3ccccc3)nc2-c2ccc(OC)c(OC)c2)cc1 | x | n | n | x | x | x
CCOc1ccccc1CNC(=O)c1ccc(NC(=O)N2CCSc3ncccc32)cc1 | x | x | n | x | x | x
COc1ccc(/C=C2\SC(=O)N(CCNC(=O)C3CC4C=CC3C4)C2=O)cc1 (configuration not stated) | 2.8µM | 25µM | 6.7µM | u | 0.71µM | n
Cn1c(CNc2nc3ccccc3n2C)nc2ccccc21 | 3.5µM | u | u | n | u | n
NS(=O)(=O)c1cccc(NC(=O)c2cc3ccccc3o2)c1 | u | x | 2.1µM | n | u | n
O=C(N/N=C\c1cccc(Cl)c1)c1ccc(Cn2cc(Br)c([N+](=O)[O-])n2)o1 | n | n | 5.4µM | n | n | n
CCOC(=O)Cc1ccc(NC(=O)n2ncc3c(C)cccc32)cc1 | x | n | 5.4µM | x | x | x
CCCOc1ccc(CNC(=O)c2oc3ccc4c(c3c2C)C(=O)CC(C)(CC)O4)cc1 (configuration not stated) | x | n | u | x | x | x
CC(C)OC(=O)CSc1nc2cc3c(cc2cc1C#N)OCO3 | 3.98µM | u | n | u | u | n
Cc1nc(-c2ccc(NC(=O)c3ccccc3Br)cc2)cs1 | u | 16µM | 6µM | u | 2.8µM | n
COc1ccc(-c2cc(C(=O)OCC(=O)N(C)C)c3ccccc3n2)cc1 | n | u | 9.5µM | n | n | n
COc1ccccc1N=Nc1ccc(O)c2ncccc12 | n | x | 6.75µM | u | n | x
Cc1csc2ncc(C(=O)Nc3ccon3)c(=O)n12 | n | n | n | n | n | n
CC(C)(C)c1ccc(C(=O)Nc2ccc(-c3nc4ccccc4o3)c(O)c2)cc1 | x | n | n | x | x | x
CC(C)OC(=O)[C@@H]1CC[C@H](C)[C@@H](CCC[C@@H]2C[C@@H](O)C[C@H](CC#N)O2)O1 | x | n | x | x | x | n
CCNC(=O)c1ccc2c(c1)sc1nc(-c3cccc(OC)c3)cn12 | x | x | n | x | x | x
COc1ccc(-c2cc3c(=O)n(CC(=O)NCCCc4ccccc4)ncn3n2)cc1 | 2.8µM | x | u | u | 4µM | x
COC(=O)c1c(C)sc(-c2c(-c3ccc4c(c3)OCCO4)[nH]c3c2c(=O)[nH]c(=O)n3C)c1O | x | x | n | x | x | x
CCCCc1nc2c(c3c1C[C@H](C)OC3)CN(C(=O)C1CCCCC1)CC2 | x | n[9.22 µM] | x | x | x | n[7.66 µM]
CCN(CC)C(=O)CSc1nc2cc3c(cc2c(=O)n1Cc1ccc(C(=O)NCCc2ccc(OC)c(OC)c2)cc1)OCO3 | x | x | n | x | x | x
O=C(NCc1ccccc1)NC1CCCCC1 | n | n | n | u | n | n
COc1ccc(-n2ccnc(NCc3ccccc3OC)c2=O)cc1 | x | x | n | x | x | x
O=C(/C=C\NCC(=O)c1ccccc1)c1ccc(F)cc1 | n | n | 13µM | n | n | n
CCOc1ccc(NC(=O)NCCn2nnc3cc(S(=O)(=O)N(C)C)ccc32)cc1 | x | x | n | x | x | x
O=C(CSc1ccccn1)c1ccc2c(c1)OCO2 | 3.55µM | 11.2µM | 10.7µM | 4.61µM | 2.51µM | u
O=C1N=C(N2CCCC2)S/C1=C\C=C\c1ccccc1 | 1.58µM | x | 0.849µM | 1.64µM | 0.562µM | x
COc1ccc(-c2nnc(SC)o2)c(OC)c1 | n | n | u | u | n | n

Screens deposited in PubChem BioAssay by National Center for Advancing Translational Sciences (NCATS).
